Hits are enriched below; roughly 2.4% of the tested compounds scored in any of these assays.
D2 PAM-1: D2 dopamine receptor (human) potentiation; P14416; HEK293 T-REx D2, calcium flux, EC20 dopamine potentiation; potentiation, % at 10 µM; actives 0.34% (n = 340,000);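 active = potentiation over 3 SD above the plate norm, cut at about 30% in these data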; also: 0% is about no effect
Target sequence (P14416 whole entry, looked up): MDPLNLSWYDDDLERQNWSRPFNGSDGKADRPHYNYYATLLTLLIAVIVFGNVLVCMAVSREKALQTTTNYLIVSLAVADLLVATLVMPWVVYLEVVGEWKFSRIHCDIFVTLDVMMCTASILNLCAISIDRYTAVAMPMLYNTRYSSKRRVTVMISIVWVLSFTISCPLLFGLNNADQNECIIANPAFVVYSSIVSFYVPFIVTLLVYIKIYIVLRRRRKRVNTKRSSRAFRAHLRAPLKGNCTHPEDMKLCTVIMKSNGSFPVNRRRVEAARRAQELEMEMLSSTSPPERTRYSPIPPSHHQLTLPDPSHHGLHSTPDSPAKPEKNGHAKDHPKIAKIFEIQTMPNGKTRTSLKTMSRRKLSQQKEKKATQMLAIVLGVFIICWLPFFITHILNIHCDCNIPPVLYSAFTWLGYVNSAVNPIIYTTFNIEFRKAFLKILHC
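Cells plated with tetracycline inducer and held overnight at 30 C; calcium dye loaded 30–90 min at room temperature; baseline taken, compound added and read 180 s; EC20 dopamine then added and read 180 s.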
D2 antag: D2 dopamine receptor (human) antagonism | P14416 | HEK293 TREx D2 cells, calcium flux, dopamine EC80 | inhibition, % at 10 µM | actives 2% (n = 340,000) | AID 485344; in the data active = inhibition above about 30%; inactive = below that, where a call was filed; also: 0% is about no effect
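Measurement of antagonist activity uses fluorescent calcium dye in inducible HEK293 T-REx D2 cells: 10 s baseline, compound addition with 180 s read, EC80 dopamine addition with a further 180 s read.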
D2 ag-1: agonists of human D2 dopamine receptor | P14416 | HEK293 T-REx D2 cells, calcium flux agonist mode | activation, % at 2 µM | actives 0.53% (n = 340,000) | AID 485358;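 active = activation over 3 SD above normal in the single-dose calcium agonist read, cut at about 30% in these data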; also: 0% is about no effect
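HEK293 Trex D2 cells, tetracycline-induced, o/n 30 C 5% CO2; no-wash Ca dye, RT 30–90 min; 10-cycle baseline, 23 nl cpd added, kinetic Ca read 180 s; agonist hits = positive Ca response.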
D2 ag-2: activates the human D2 dopamine receptor | DiscoveRx PathHunter D2 beta-arrestin, luminescence, 90 min; 100% = 57 uM dopamine signal | activation, % (test concentration not listed) | actives 0.084% (n = 360,000) | AID 624465; in the data active = activation above about 40%
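DiscoveRx PathHunter D2 beta-arrestin cells (2,100/well) attached overnight, then compound-stimulated 90 min at 37 C in HBSS/10 mM HEPES/0.1% Tween-20 buffer; beta-galactosidase complementation read by luminescence after 1 h at ambient temperature. Dopamine 57 uM final (EC100) as control.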
D2 PAM-2: potentiates the human D2 dopamine receptor allosterically | P14416 | DiscoveRx D2 beta-arrestin cells, luminescence, 90 min; 100% = 57 uM dopamine signal | potentiation, % (test concentration not listed) | actives 0.23% (n = 360,000) | AID 624464; in the data active = potentiation above about 50%
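PathHunter D2 cells, attached overnight at 37 deg C, received compound in DMSO plus dopamine at EC20 (50 nM final) for 90 min at 37 deg C. Beta-arrestin recruitment was read as luminescence after 1 h with detection reagent at ambient temperature.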
Starred values were filed as active, the others as inactive; u = inconclusive; x = no result given; ! = a repeat was not active.

SMILES	D2 PAM-1	D2 antag	D2 ag-1	D2 ag-2	D2 PAM-2
Cc1ccc(C(C)C)c(OCC(=O)Nc2ccc(-c3nc4ncccc4o3)cc2C)c1	0	x	0	x	x
CCCOc1ccc(-c2nonc2NC(=O)c2oc3ccc(C)cc3c2C)cc1OCCC	3	x	0	x	x
O=C(CCSCCC(=O)NCc1ccccc1)NCc1ccccc1	0	11	1	-2	10
O=C(NC1(C(F)(F)F)C(=O)Nc2c1c(=O)[nH]c(=O)n2CCc1ccccc1)c1ccc(Cl)cc1 (stereo unspecified)	-8	x	1	x	x
CCOC(=O)c1ccccc1NC(=O)N1CCN2CCCCC2C1 (stereo unspecified)	-6	x	0	x	x
Cc1ccc(C2=Nc3ccccc3N(CC(=O)Nc3ccccc3F)C(=O)C2)cc1C	17	x	0	x	x
Brc1ccc(Oc2nnnn2-c2ccccc2)cc1	-8	45*	-3	-30	-7
CC(C)c1c(C(=O)N/N=C/c2ccc3c(c2)OCO3)nnn1-c1nonc1N	10	10	0	2	-3
Cc1ccc(N(C)S(=O)(=O)c2cccc(C(=O)OCC(=O)N3CCCC(C)C3)c2)cc1 (stereo unspecified)	9	-25	1	-2	-23
Cc1cccc(C(=O)O/N=C(\N)c2cccc([N+](=O)[O-])c2)c1	0	-2	1	15	20
CN(C(=O)c1ccc2c(c1)N(Cc1ccc(F)cc1)C(=O)c1ccccc1S2(=O)=O)C1CCCCC1	-4	x	1	x	x
COc1ccc(Cc2nnc(NC(=O)c3c(-c4ccccc4)noc3C)s2)cc1	34*	-18	-2	-3	-2
CN(C)S(=O)(=O)c1cccc(COC(=O)CNC(=O)c2ccc(Br)o2)c1	-3	-10	0	0	-4
Cc1nn(C)c(C)c1S(=O)(=O)N1CCC(C(=O)NCCC2=CCCCC2)CC1	-7	30*	-1	-2	-9
COc1ccc(-c2nnc(SCC(=O)c3[nH]c(C)c(C(C)=O)c3C)o2)cc1	38*	-8	0	1	-4
COCc1c(C(=O)N/N=C\c2cccs2)nnn1-c1nonc1N	5	5	1	-1	-3
CCc1cc(=O)[nH]c(SCc2nc(-c3ccc(C(F)(F)F)cc3)no2)n1	x	x	-1	x	x
COc1cccc(C2C3=C(CC(C)(C)CC3=O)Nc3n[nH]c(C)c32)c1 (stereo unspecified)	31*	-8	11	1	-10
CC[C@H](C)C(=O)O[C@H]1CCC=C2C=C[C@H](C)[C@H](CC[C@@H]3C[C@@H](O)CC(=O)O3)[C@H]21	-6	38*!	2	2	-10
CCN(CC)S(=O)(=O)c1ccc(Cl)c(C(=O)Nc2ccc(Cl)cc2[N+](=O)[O-])c1	3	-9	-1	12	63*
C/C(=N\N=C1/SC(CC(=O)O)C(=O)N1c1ccccc1)c1ccc(C)cc1 (stereo unspecified)	-15	30*	-3	-2	-6
Cc1cc(C)cc(NC(=O)Cn2cc(C(=O)c3ccccc3)c(=O)c3ccc(C)nc32)c1	-6	x	0	x	x
Nc1nonc1-n1nnc(C(=O)N/N=C/c2cccc(Cl)c2)c1-c1ccc2c(c1)OCO2	1	-36	1	-8	-8
COc1ccc2nc(Nc3sc4c(c3C(N)=O)CCCC4)sc2c1	-7	14	2	u	55*
C/C(CC(=O)Nc1ccccn1)=N\NC(=O)c1ccccc1O	3	47*	3	-6	-13
SMILES	D2 PAM-1	D2 antag	D2 ag-1	D2 ag-2	D2 PAM-2
CC(=O)c1cccc(NC(=O)c2ccc3ccccc3c2)c1	-3	31*	0	0	2
CCn1nc(C)cc1-c1nnc(Sc2ncc([N+](=O)[O-])s2)n1C	-2	-3	2	8	-10
CN(CC(=O)Nc1cccc(F)c1)C(=O)c1ccc2c(c1)S(=O)(=O)N=C1CCCCCN12	32*	-1	1	-5	-12
CN1CCN(C2=Cc3ccccc3Sc3cc(F)ccc32)CC1	-26	80*	-1	-1	-34
O=C(Nc1nnc(SCc2ccc(F)cc2)s1)c1cnccn1	1	33*	1	-3	-12
O=c1[nH][nH]c(=S)n1-c1ccccc1C(F)(F)F	-3	8	1	x	x
CCC(=O)N1CCc2cc(S(=O)(=O)NC(CC(C)C)C(=O)NCc3ccc(C)cc3)ccc21 (stereo unspecified)	1	x	1	x	x
O=C(CCC(=O)N1CCc2ccccc21)Nc1ccccc1	-9	36*	0	-2	-10
Cc1ccc(OCCN2CCN(C(=O)CCC(=O)Nc3nnc(C(C)C)s3)CC2)cc1	8	-5	0	3	-42
Cn1cc(C(=O)NC2CCCCCCC2)c(=O)c2cc(S(=O)(=O)N3CCCC3)ccc21	32*	-10	2	-2	-6
COc1ccc(C(CNC(=O)c2ccc(C)c(S(=O)(=O)Nc3ccccc3OC)c2)N2CCCC2)cc1 (stereo unspecified)	-15	49*	-1	-3	-23
COc1ccc(-c2[nH]ncc2CN2CCN(Cc3cccs3)CC2)cc1F	-21	-15	1	0	-15
O=C(NCc1ccc(F)cc1)c1cc2sccc2n1Cc1ccc(F)cc1	31*	-5	1	x	x
COc1ccccc1NC(=O)Nc1nc(C(C)(C)C)cs1	-18	35*	0	-3	-26
CC1CN(CCOc2ccc([N+](=O)[O-])cc2)CC(C)O1 (stereo unspecified)	5	-7	-1	-1	-11
Cc1ccc2[nH]c3c(=O)n(CC(=O)NCCCN4CCN(c5ccc(F)cc5)CC4)ncc3c2c1	-6	63*	0	-3	-30
Cc1cc(N2CCCC2)ccc1/C=C1/C(=O)N(C)C(=S)N1C	-3	59*	8	-4	-6
CC1(C)Cc2cccc(OCC(O)CNCc3ccccn3)c2O1 (stereo unspecified)	6	-1	0	-1	-21
C=CCN(c1ccc(C(=O)Nc2cccc([N+](=O)[O-])c2)cc1)S(C)(=O)=O	-29	37*	0	2	-17
COc1cc(NC(=O)CCn2c(=O)oc3ccccc32)cc(OC)c1OC	34*!	-22	1	4	-4
Cc1cc(=O)[nH]c(Nc2c(C)n(C)n(-c3ccccc3)c2=O)n1	-5	23	1	-2	3
CC(C)=N/N=c1\scc(C)n1Cc1ccco1	8	40*	1	2	7
O=C(NCc1nc2ccccc2[nH]1)c1cccc(S(=O)(=O)N2CCOCC2)c1	-2	38*	0	-3	-9
COc1ccc(C(=O)O/N=C(\N)c2ccccc2)cc1OC	5	-6	1	10	u
O=[N+]([O-])c1ccc(S(=O)(=O)N2CCC3(CC2)OCCN3S(=O)(=O)c2cccs2)cc1	0	10	0	14	72*
O=C(NCC(=O)N1CCN(C(=O)c2ccccc2)CC1)c1ccccc1	11	-8	-1	-3	-13
CCN(CC(=O)Nc1ccc(NC(C)=O)cc1)Cc1c(O)ccc2cc(Br)ccc12	3	-6	0	0	0
COc1ccc(-c2cc(C#N)nc(N3CCN(C)CC3)n2)cc1	-21	55*	-4	-4	-20

Assay outcomes: PubChem BioAssay, National Center for Advancing Translational Sciences (NCATS)
